Bioassay records: PubChem BioAssay, several laboratories
PfHsp40 rescue – rescue of PfHsp40-mediated yeast toxicity; S. cerevisiae expressing PfHsp40, growth rescue, ATP luminescence; growth rescue, % at 12.5 µM; 340,000 tested, 0.68% active; AID 504582; in the data active means growth rescue above about 28%, passing the limit was not always enough;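 further: yeast W303a lacking pdr1 and pdr3 grown in galactose medium; growth measured after three days at 30 °C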
DUSP3 inh – DUSP3 (human) phosphatase inhibition. P51452. 290,000 tested, 0.52% active. inhibition, % at 13.3 µM. recombinant VHR phosphatase, pNPP absorbance; in the data active means inhibition above about 50%
Target sequence (P51452 whole entry, looked up): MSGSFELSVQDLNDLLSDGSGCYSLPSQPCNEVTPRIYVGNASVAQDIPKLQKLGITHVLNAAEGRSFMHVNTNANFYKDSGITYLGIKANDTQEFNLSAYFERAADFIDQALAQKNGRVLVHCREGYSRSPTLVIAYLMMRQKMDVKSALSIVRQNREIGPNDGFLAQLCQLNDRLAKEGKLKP
MazEF act – activators of E. coli MazEF toxin-antitoxin RNase; activation, % at 20 µM; AID 504720; 350,000 tested, 0.32% active; FAM/BHQ RNA-DNA oligo cleavage fluorescence, 5 h; in the data active means activation above about 50%
Target sequence (P0AE70 whole entry, looked up): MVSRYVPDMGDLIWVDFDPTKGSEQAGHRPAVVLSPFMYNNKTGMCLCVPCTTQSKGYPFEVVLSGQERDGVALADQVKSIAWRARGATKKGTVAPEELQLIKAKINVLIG
SARS 3CLpro inh – SARS-CoV 3CLpro protease inhibition; recombinant SARS-CoV 3CLpro, quenched FRET peptide cleavage; P0C6X7; inhibition, % at 6 µM; 290,000 tested, 0.14% active; in the data active means inhibition above about 12%
BJeLR viability – BJeLR cell viability loss. 300,000 tested, 0.17% active. BJeLR (HRASV12) viability, CellTiter-Glo ATP luminescence, 48 h. inhibition, % (no concentration beside the values); in the data active means inhibition above about 50%
BH1578 lux ind – quorum light induction in luxS cqsA deficient V. cholerae; V. cholerae BH1578 lux reporter, luminescence, 6 h; activation, % at 18.7 µM; 350,000 tested, 0.16% active; in the data active means activation mostly above about 9.7%, no sharp cut-off
The depositor's hits bear a star; i = inactive; / = not tested or not shown. The list is not random: actives were taken first. Their share in the collection is about 1.7%.

SMILES	PfHsp40 rescue	DUSP3 inh	MazEF act	SARS 3CLpro inh	BJeLR viability	BH1578 lux ind
O=c1c(-c2cccc3ccccc23)[n+]([O-])c2ccccc2n1O	81*	14	3	-3	14	-1
COc1ccc([C@H]2CC(=O)C=C(/C=C/Cc3ccccc3)C2)cc1	3	/	-3	/	/	i
CC(=O)Nc1ccc(-c2ccnc3c2CC(C(=O)Nc2cccc(OC(F)(F)F)c2)O3)cc1 (configuration not stated)	/	/	/	/	/	i
O=C(N/N=C/c1c(O)n(-c2ccc(Cl)cn2)c(=O)c2ccccc12)c1ccncc1	29*	7	-25	-6	2	i
COc1cccc(NC(=O)c2cccnc2)c1	1	15	4	-5	9	0
Cc1cc(=O)[nH]c(N/N=C/c2ccccn2)n1	-1	12	7	7	24	0
Cc1cc(NC(=O)CSc2nc(-c3ccc(Cl)cc3)cs2)no1	0	18	77*	0	-7	i
CCC(=O)Nc1c2c(nn1-c1ccc(C)cc1C)CSC2	48*	21	1	3	-2	-4
COc1ccc(CNC(=O)CN2C(=O)CC(c3ccccc3)=Nc3ccccc32)cc1	0	21	-2	5	4	-1
Cn1c(=O)c2cc(NC(=O)NCc3ccc(Cl)cc3Cl)ccc2n1Cc1ccc(F)cc1	/	/	/	/	/	0
O=C(c1ccc(-c2ccccc2)c(F)c1)C1CCCN(C(=O)c2cncs2)C1 (configuration not stated)	412*	22	5	7	5	i
CCOc1cc(/C=N/NC(N)=S)cc(Br)c1OCc1ccccc1C	83*	3	0	5	0	-3
CCC(NC(=O)c1ccccc1NC(=O)C(C)(C)C)C(=O)N1CC(C)OC(C)C1 (configuration not stated)	-2	/	52*	/	/	0
CCNC(=O)C1(C)CCN(C(=O)c2ccc(OC)c(OC)c2)C1 (configuration not stated)	/	/	/	/	/	2
O=C(COC(=O)c1cccc(-n2cnnn2)c1)c1ccc(F)c(F)c1	/	/	12	/	/	1
CCNC(=O)C1(C)CCCN1C(=O)c1ccc(-c2ccccc2)cc1 (configuration not stated)	/	/	/	/	/	-4
C=CCN1CCN(C(=O)CSc2ccccc2)CC1	-2	57*	10	-2	9	1
CC1(C)C[C@H](O)[C@]2(CO)[C@H](O)C[C@]3(C)C(=CCC4[C@@]5(C)CC[C@H](O)C(C)(C)C5CC[C@]43C)[C@@H]2C1 (some centres not stated)	1	/	-6	/	/	-1
CCC(=O)NC(c1ccc(Cl)cc1Cl)c1ccc2cccnc2c1O (configuration not stated)	122*	38	-3	2	21	i
CC1Cc2ccccc2N1C(=S)NC(=O)c1cccc(Br)c1 (configuration not stated)	146*	-3	1	-2	9	-3
O=C(O)C(Cc1ccc(Cl)cc1)Sc1nc2ccccc2[nH]1 (configuration not stated)	3	6	0	-3	7	i
Cc1ccc(C(=O)Cn2nnc(-c3cccs3)n2)cc1	0	13	-7	4	-5	-4
O=C(NN1C(=O)c2ccccc2NC1c1ccc([N+](=O)[O-])o1)c1ccc(Br)cc1 (configuration not stated)	12	8	64*	3	-7	i
CCNc1ccc(Br)cc(C(=O)/C=C/c2ccc3c(c2)OCO3)c1=O	37*	14	-1	-3	-3	-12
O=[N+]([O-])c1cccc(N(CC(O)CN2CCCC2)S(=O)(=O)c2ccccc2)c1 (configuration not stated)	0	11	7	1	-2	0
SMILES	PfHsp40 rescue	DUSP3 inh	MazEF act	SARS 3CLpro inh	BJeLR viability	BH1578 lux ind
O=C(/C=C/c1cc(Br)ccc1F)Nc1cccnc1	-1	-3	-3	-2	-3	0
COC(=O)c1ccc(CNC(=O)c2ccc(OCC(=O)N3CCOCC3)c(OC)c2)cc1	-1	/	1	/	4	-1
O=C(N/N=C/c1ccc[nH]1)c1ccccc1O	76*	-17	7	5	-3	i
O=C(Nc1ccc(Br)c(C(F)(F)F)c1)c1ccccc1	644*	2	-6	4	-13	3
COc1ccc(Cc2nc3c([nH]2)c(=O)n(C)c(=O)n3C)cc1OC	0	/	0	/	/	i
CCNC(=O)C1(C)CCN(C(=O)c2cccc(OC(C)=O)c2C)C1 (configuration not stated)	/	/	/	/	/	i
Cc1ccccc1N=Nc1c(O)[nH]c2ccccc12	/	/	482*	/	-7	1
O=C(O)c1ccc(N2C(=O)CC(N3C(=O)/C(=C/c4ccc(Cl)cc4)SC3=S)C2=O)cc1 (configuration not stated)	0	3	-14	-1	-1	-8
CCOC(=O)c1ccc(CC(=O)c2ccc(O)c(O)c2O)o1	-1	17	-10	-2	3	0
COC1=C(c2ccccc2)C(=O)c2ccccc2C1=O	224*	-8	-12	-2	/	0
COc1ccc(-c2cc3nc(-c4ccccc4)cc(N4CCC(O)CC4)n3n2)cc1	1	12	-6	-3	-4	1
CC1=C(C(=O)N2CCOCC2)CC(CC(=O)NCc2ccco2)C(=O)N1CCC1=CCCCC1 (configuration not stated)	/	/	4	/	/	-1
c1ccc(-c2ccc(SCc3cccnc3)nn2)nc1	259*	23	-1	1	5	-1
CSc1ccc(/C=N/NC(=O)CN2CCN(Cc3ccc(Cl)cc3)CC2)cc1	-2	12	95*	2	-18	0
O=C(c1c[nH]c2ccccc12)C(Cl)c1ccccc1 (configuration not stated)	4	/	7	3	8	0
CCOC(=O)CCN(C(=S)Nc1ccccc1)C1CCCCC1	0	/	5	/	/	i
O=C(Nc1ccccn1)c1ccc(Br)s1	1	55*	4	-1	-3	1
O=C(O)/C(=C\c1ccc(-c2ccc(F)cc2)o1)c1ccccc1	37*	13	-4	5	/	0
CCOC(=O)CC(=O)CSc1nc2c(c(C)c1C#N)CCC2	31*	-8	11	5	-6	i
CCN1CCN(C(c2cccs2)C(C)NC(=O)c2cccc(OC)c2)CC1 (configuration not stated)	1	9	1	-5	3	-1
Cc1nnc(N/N=C/c2cccc(OCc3ccc(Cl)c(Cl)c3)c2)n1N	38*	-4	22	-1	0	0
CCOc1cc(/C=C2\CN(CC)C/C(=C\c3ccc(O)c(OCC)c3)C2=O)ccc1O	2	-11	-8	0	57*	i
Cc1ccc(S(=O)(=O)/N=c2\sccn2C)cc1	0	5	0	-2	-1	46*
CCCn1c(SCC(=O)N2CCN(C(=O)c3ccco3)CC2)nc2ccccc2c1=O	74*	7	0	4	6	-1
